Outcome data for 8 compounds are collected here from PubChem BioAssay AID1923 (Vanderbilt High Throughput Screening Facility, 2009).

Activity calls are given as the source filed them.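 Rule for the calls: active = compound that boosted calcium signal to a low acetylcholine dose in a dose-dependent way; inactive = the rest.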

Chain of Muscarinic acetylcholine receptor M4 (Rattus norvegicus) (P08485 whole entry, looked up): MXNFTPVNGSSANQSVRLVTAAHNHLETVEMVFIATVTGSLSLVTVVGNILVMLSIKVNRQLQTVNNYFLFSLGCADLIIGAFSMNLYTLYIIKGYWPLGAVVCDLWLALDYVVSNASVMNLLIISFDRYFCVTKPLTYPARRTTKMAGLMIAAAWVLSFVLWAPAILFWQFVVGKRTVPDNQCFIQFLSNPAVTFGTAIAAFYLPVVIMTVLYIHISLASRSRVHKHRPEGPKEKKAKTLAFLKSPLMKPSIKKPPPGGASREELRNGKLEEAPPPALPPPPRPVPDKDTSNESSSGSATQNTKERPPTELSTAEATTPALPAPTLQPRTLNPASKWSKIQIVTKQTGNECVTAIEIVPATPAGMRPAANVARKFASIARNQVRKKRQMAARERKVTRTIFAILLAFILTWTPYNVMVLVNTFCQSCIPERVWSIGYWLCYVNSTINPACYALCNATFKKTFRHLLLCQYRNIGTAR

This assay addresses Muscarinic acetylcholine receptor M4 (Rattus norvegicus) (UniProt P08485). In words: potentiation of acetylcholine response at rM4 – cell-based, analogs, calcium mobilization, Gqi5, SAR follow-up (AID 1923). The conditions noted are these: CHO-K1 rM4/Gqi5, calcium mobilization Fluo-4, ACh EC20. For orientation: Calcium flux is commonly read through the fluorescence of an indicator in the cells.
Regarding `Cc1cc(OCCN2CCOCC2)nc2sc(C(=O)Nc3ccccc3)c(N)c12`, the outcome was “active; fitted 5.81 uM”.

On to `COc1ccc(CNC(=O)c2sc3nc(OCCN(C)C)cc(C)c3c2N)cc1`, for which the result was inactive. On to `Cc1cc(OCc2ccncc2)nc2sc(C(=O)NCc3cc(F)ccc3F)c(N)c12`, for which the outcome is “active; fitted 1.58 uM”. Next, `CCCCCOc1cc(C)c2c(N)c(C(=O)NCc3ccc(OC)cc3)sc2n1`: “inactive”; `COc1ccc(CNC(=O)c2sc3nc(OCCCN(C)C)cc(C)c3c2N)cc1`: “inactive”. For `Cc1cc(OCCCN(C)C)nc2sc(C(=O)NCc3cc(F)ccc3F)c(N)c12` the value was “active; fitted 2.75 uM”; for `Cc1cc(OCCN2CCOCC2)nc2sc(C(=O)NC3COC3)c(N)c12`, “active; fitted 7.42 uM”; for `COc1ccc(CNC(=O)c2sc3nc(OCCN4CCOCC4)cc(C)c3c2N)cc1`, “active; fitted 6.47 uM”.
